# ± gives the standard deviation of the averaged measurements. The full data set covers some 6,500 targets. This sample favours those with the largest changes.
# Compound: Nc1ncnc2c1ncn2[C@@H]1O[C@H](COP(=O)(O)OP(=O)(O)OP(=O)(O)O)[C@@H](O)[C@H]1O [adenosine triphosphate]
# Test: NP40-soluble protein abundance relative to vehicle (solubility fold change) (ratio); higher = more soluble protein in presence of ATP
# Conditions: concentration: 6mM
# How it was run: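 Jurkat crude lysate (Dounce-homogenised) was treated with eight concentrations from 0.1 to 10 mM for 10 min at room temperature, then 3 min at 37 °C. It was solubilised with 0.8% NP40 and benzonase (60 min, 4 °C) and ultracentrifuged, and the supernatant was TMT-labelled for LC-MS/MS. Intensities were vsn-normalised, and the value is the fold change against the NP40-processed vehicle per replicate, from three independent experiments.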
# Sequence of UniProt Q15393 (Q15393 whole entry): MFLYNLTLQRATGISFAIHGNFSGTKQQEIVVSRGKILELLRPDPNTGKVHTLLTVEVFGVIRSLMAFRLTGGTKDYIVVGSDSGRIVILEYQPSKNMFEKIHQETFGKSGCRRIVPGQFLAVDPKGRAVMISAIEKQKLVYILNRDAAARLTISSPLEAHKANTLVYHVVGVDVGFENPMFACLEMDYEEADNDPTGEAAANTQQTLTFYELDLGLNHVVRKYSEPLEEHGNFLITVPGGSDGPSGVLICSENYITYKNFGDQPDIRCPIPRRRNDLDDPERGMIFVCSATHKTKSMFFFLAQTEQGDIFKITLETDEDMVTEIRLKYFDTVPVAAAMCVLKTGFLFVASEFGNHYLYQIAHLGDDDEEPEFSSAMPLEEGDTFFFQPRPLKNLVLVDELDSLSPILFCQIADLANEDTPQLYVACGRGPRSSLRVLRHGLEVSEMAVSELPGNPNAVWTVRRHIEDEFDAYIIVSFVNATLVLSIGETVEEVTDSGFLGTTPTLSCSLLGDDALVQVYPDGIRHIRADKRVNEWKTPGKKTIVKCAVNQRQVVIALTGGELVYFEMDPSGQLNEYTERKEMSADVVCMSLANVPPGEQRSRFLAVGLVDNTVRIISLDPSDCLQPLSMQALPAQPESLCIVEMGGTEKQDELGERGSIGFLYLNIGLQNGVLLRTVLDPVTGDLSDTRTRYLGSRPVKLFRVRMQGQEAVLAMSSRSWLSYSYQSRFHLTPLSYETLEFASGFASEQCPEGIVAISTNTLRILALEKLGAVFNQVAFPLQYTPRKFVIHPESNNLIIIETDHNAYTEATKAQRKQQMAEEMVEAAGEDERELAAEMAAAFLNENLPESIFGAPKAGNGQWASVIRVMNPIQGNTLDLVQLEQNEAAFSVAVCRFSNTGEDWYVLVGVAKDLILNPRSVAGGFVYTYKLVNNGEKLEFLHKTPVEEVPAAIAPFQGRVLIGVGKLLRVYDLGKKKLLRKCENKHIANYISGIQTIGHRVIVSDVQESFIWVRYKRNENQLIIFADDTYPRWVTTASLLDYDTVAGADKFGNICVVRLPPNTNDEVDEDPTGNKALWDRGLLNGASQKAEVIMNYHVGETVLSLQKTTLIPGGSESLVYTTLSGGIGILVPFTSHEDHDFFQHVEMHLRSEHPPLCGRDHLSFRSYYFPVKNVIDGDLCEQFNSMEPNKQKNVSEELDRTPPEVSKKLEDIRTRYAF
# Sequence of UniProt Q14643 (Q14643 whole entry): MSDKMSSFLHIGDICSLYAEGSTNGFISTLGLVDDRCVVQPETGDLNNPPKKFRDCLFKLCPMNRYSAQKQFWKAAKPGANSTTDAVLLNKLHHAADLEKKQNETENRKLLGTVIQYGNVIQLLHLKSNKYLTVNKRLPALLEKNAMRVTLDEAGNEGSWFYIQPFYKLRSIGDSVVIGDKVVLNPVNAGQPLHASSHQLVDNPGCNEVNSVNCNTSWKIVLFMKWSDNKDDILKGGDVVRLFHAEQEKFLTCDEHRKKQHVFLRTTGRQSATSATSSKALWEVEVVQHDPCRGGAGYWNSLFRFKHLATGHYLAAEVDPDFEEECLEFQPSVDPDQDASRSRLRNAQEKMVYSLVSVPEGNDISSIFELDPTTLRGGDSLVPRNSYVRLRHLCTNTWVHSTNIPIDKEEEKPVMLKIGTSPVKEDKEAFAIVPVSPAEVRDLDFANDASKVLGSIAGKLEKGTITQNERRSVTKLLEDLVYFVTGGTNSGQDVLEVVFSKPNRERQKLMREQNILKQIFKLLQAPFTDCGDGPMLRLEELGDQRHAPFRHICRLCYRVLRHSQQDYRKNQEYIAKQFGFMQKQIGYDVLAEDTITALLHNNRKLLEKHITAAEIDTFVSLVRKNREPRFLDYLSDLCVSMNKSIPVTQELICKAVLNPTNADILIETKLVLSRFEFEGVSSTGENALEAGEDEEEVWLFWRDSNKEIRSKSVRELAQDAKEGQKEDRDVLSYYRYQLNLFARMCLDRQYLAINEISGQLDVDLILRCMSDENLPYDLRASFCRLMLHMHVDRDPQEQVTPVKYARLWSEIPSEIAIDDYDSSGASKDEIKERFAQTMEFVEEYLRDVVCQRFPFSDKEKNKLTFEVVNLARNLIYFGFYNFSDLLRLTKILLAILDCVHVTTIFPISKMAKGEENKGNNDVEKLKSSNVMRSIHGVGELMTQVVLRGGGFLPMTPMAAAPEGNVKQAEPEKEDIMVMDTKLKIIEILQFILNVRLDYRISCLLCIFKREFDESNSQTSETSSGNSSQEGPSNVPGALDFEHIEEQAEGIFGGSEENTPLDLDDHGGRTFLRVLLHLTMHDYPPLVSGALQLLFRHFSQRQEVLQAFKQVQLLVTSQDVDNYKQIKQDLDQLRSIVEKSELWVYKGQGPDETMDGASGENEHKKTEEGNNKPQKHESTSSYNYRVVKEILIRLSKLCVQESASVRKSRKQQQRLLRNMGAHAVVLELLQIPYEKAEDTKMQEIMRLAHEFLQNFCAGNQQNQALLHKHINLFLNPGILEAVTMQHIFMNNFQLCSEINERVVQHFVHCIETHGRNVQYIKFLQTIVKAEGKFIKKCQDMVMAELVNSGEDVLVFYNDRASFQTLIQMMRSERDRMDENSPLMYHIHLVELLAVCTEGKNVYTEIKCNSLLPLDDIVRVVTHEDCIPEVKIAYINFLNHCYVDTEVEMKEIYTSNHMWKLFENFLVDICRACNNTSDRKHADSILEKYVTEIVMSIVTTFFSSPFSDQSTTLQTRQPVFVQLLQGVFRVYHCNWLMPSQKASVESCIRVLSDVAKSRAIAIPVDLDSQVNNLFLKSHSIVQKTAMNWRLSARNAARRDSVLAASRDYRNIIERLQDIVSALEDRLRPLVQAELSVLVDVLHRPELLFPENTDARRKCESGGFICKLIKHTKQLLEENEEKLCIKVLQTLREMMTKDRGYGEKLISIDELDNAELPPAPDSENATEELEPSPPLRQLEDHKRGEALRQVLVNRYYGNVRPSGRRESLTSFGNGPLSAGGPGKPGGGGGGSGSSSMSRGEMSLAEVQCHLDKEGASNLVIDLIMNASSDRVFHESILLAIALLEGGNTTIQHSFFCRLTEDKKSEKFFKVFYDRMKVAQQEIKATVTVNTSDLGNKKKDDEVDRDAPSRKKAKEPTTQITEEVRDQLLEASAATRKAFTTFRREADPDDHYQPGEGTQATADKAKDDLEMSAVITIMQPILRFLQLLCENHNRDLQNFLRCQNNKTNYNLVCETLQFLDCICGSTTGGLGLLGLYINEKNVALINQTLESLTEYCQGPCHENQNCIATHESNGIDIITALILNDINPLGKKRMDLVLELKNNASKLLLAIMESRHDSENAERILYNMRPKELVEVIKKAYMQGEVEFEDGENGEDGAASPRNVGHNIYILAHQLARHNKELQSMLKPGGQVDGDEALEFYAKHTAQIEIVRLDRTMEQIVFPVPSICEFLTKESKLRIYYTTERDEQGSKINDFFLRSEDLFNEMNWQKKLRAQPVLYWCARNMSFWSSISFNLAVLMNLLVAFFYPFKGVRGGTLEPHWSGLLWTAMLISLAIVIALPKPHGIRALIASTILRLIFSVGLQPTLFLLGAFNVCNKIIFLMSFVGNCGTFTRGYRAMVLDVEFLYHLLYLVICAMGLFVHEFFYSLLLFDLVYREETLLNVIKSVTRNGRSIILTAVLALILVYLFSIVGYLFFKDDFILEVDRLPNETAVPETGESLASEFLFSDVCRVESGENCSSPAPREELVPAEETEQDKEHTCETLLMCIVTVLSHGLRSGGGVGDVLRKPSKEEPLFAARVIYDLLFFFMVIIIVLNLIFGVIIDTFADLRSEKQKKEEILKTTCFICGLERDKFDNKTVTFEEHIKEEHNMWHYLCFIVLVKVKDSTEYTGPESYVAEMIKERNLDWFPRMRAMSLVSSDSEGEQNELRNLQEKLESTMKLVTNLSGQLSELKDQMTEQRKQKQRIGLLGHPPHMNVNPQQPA
# Sequence of UniProt Q8IWZ8 (Q8IWZ8 whole entry): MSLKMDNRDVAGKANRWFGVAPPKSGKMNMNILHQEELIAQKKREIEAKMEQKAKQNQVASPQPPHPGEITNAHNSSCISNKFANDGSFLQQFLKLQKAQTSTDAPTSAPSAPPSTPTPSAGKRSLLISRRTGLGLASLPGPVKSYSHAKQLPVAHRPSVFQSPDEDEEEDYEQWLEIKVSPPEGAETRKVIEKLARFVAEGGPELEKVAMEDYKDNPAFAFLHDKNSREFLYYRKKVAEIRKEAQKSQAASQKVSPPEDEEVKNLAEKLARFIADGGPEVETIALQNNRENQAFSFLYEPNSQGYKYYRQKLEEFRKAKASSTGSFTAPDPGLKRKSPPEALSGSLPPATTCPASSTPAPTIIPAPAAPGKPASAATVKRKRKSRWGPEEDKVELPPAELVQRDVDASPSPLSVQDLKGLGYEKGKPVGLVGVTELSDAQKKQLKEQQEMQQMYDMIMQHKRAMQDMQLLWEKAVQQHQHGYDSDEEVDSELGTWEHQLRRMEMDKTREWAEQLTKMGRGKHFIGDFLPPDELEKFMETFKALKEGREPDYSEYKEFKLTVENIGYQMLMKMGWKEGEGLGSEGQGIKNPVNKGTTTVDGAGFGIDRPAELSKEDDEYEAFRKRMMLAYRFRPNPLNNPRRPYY
# Sequence of UniProt Q13761 (Q13761 whole entry): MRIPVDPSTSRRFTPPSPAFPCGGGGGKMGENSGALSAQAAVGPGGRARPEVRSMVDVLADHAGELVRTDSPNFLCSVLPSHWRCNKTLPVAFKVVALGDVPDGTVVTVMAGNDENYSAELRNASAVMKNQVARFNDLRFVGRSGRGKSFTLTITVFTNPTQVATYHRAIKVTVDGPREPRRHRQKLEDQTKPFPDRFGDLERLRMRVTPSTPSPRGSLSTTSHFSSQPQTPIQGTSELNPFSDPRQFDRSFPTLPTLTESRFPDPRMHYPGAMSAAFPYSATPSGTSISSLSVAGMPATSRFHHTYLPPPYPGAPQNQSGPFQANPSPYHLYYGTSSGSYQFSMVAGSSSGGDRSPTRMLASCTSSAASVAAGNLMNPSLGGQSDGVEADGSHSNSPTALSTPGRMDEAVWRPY
row,Target,NP40-soluble protein abundance
1,UniProt Q14643|Q14643-2|Q14643-5,0.961 ± 0.07
2,UniProt Q0VDD8-4,0.9241 ± 0.0037
3,TBC1D25 (UniProt Q3MII6),0.962 ± 0.095
4,UniProt Q8IWZ8,1.11 ± 0.068
5,SF3B3 (UniProt Q15393),1.1 ± 0.032

# Same assay, conditions: concentration: 8mM
row,Target,NP40-soluble protein abundance
1,UniProt Q13137|Q13137-3|Q13137-4|Q13137-5|H0YBP4,0.941 ± 0.012
2,UniProt Q14498|Q14498-2,1.98 ± 0.15
3,UniProt Q8N684|Q8N684-2|Q8N684-3,1.82 ± 0.055
4,CIRBP (UniProt Q14011),1.09 ± 0.051
5,GSPT2 (UniProt Q8IYD1),0.991 ± 0.042
6,EFTUD2 (UniProt Q15029),1.41 ± 0.056
7,UniProt Q12872|Q12872-2,1.77 ± 0.066
8,UniProt Q8WUY8|M0R1E3,1.03 ± 0.067
9,PRPF4B (UniProt Q13523),1.68 ± 0.041
10,UniProt Q6PK18|Q6PK18-2,1.09 ± 0.15
11,UniProt Q13761|Q13761-2,1.13 ± 0.23
12,DCUN1D3 (UniProt Q8IWE4),0.931 ± 0.039
13,UniProt Q14677|Q14677-3,1.07 ± 0.033
14,UniProt Q14155-1,0.976 ± 0.024
15,UniProt Q8NCU8-2,0.883 ± 0.12
16,DHX9 (UniProt Q08211),1.88 ± 0.091
17,UniProt Q16630|Q16630-2,3.03 ± 0.2

row,Target,NP40-soluble protein abundance
1,UniProt Q7Z5G4|Q7Z5G4-3,0.878 ± 0.014
2,DDX60 (UniProt Q8IY21),1.9 ± 0.16
3,ZNF672 (UniProt Q499Z4),0.996 ± 0.047
4,NFX1 (UniProt Q12986),1.62 ± 0.031
5,UniProt Q6KCM7-2|Q6KCM7-3|Q6KCM7|Q6KCM7-4|Q6KCM7-5,0.868 ± 0.039
6,LARP1 (UniProt Q6PKG0),1.22 ± 0.043
7,UniProt Q8IZ81|D6RBS5,0.967 ± 0.045
8,UniProt Q13642-1|Q13642-4|Q13642-5,0.979 ± 0.12
9,UniProt Q641Q2|F8W7U3|Q641Q2-2,0.895 ± 0.05
10,FLCN (UniProt Q8NFG4),0.977 ± 0.07
11,UniProt Q13243,1.92 ± 0.13
12,UniProt Q14643|Q14643-2|Q14643-5,1.02 ± 0.027
13,UniProt Q0VDD8-4,0.956 ± 0.13
14,TBC1D25 (UniProt Q3MII6),1.01 ± 0.14
15,UniProt Q8IWZ8,1.11 ± 0.051
16,SF3B3 (UniProt Q15393),1.188 ± 0.0092

# Same assay, conditions: concentration: 10mM
row,Target,NP40-soluble protein abundance
1,UniProt Q13137|Q13137-3|Q13137-4|Q13137-5|H0YBP4,0.948 ± 0.026
2,UniProt Q14498|Q14498-2,2.02 ± 0.2
3,UniProt Q8N684|Q8N684-2|Q8N684-3,1.83 ± 0.032
4,CIRBP (UniProt Q14011),1.1 ± 0.025
5,GSPT2 (UniProt Q8IYD1),0.987 ± 0.037
6,EFTUD2 (UniProt Q15029),1.42 ± 0.12
7,UniProt Q12872|Q12872-2,1.93 ± 0.075
8,UniProt Q8WUY8|M0R1E3,1.08 ± 0.013
9,PRPF4B (UniProt Q13523),1.8 ± 0.022
10,UniProt Q6PK18|Q6PK18-2,1.04 ± 0.024
11,UniProt Q13761|Q13761-2,1.18 ± 0.13
12,DCUN1D3 (UniProt Q8IWE4),0.866 ± 0.11
13,UniProt Q14677|Q14677-3,1.09 ± 0.055
14,UniProt Q14155-1,0.962 ± 0.034
15,UniProt Q8NCU8-2,0.752 ± 0.038
16,DHX9 (UniProt Q08211),1.95 ± 0.15
17,UniProt Q16630|Q16630-2,3.05 ± 0.28

row,Target,NP40-soluble protein abundance
1,UniProt Q7Z5G4|Q7Z5G4-3,0.897 ± 0.032
2,DDX60 (UniProt Q8IY21),1.95 ± 0.11
3,ZNF672 (UniProt Q499Z4),0.995 ± 0.016
4,NFX1 (UniProt Q12986),1.66 ± 0.11
5,UniProt Q6KCM7-2|Q6KCM7-3|Q6KCM7|Q6KCM7-4|Q6KCM7-5,0.894 ± 0.026
6,LARP1 (UniProt Q6PKG0),1.33 ± 0.065
7,UniProt Q8IZ81|D6RBS5,0.958 ± 0.057
8,UniProt Q13642-1|Q13642-4|Q13642-5,0.983 ± 0.064
9,UniProt Q641Q2|F8W7U3|Q641Q2-2,0.896 ± 0.047
10,FLCN (UniProt Q8NFG4),0.974 ± 0.033
11,UniProt Q13243,1.98 ± 0.07
12,UniProt Q14643|Q14643-2|Q14643-5,0.995 ± 0.045
13,UniProt Q0VDD8-4,1.06 ± 0.059
14,TBC1D25 (UniProt Q3MII6),1 ± 0.15
15,UniProt Q8IWZ8,1.09 ± 0.037
16,SF3B3 (UniProt Q15393),1.19 ± 0.037
